Measured values from PubChem BioAssay AID2108 (National Center for Advancing Translational Sciences (NCATS), 2009).
Records with an inconclusive call do not appear. A number with no mark means an inactive call. Calls follow the shape of the dose curve; as a rule, active = well fitted curve in the direction sought with a large enough effect; inconclusive = small, poorly fitted or top-dose-only effect, or effect the other way, or another doubt; inactive = no such curve, though single readings can be large or run the other way.

The compounds below were run against Alpha-galactosidase A (Homo sapiens) (UniProt P06280) (assay: Confirmation of Inhibitors of Human alpha-Galactosidase Using Spleen Homogenate). Conditions: alpha-galactosidase enzyme activity; series mostly up to 56.2 µM; activity change: at the top concentration.
Alpha-galactosidase A (Homo sapiens), sequence (P06280 32-429 limits assumed): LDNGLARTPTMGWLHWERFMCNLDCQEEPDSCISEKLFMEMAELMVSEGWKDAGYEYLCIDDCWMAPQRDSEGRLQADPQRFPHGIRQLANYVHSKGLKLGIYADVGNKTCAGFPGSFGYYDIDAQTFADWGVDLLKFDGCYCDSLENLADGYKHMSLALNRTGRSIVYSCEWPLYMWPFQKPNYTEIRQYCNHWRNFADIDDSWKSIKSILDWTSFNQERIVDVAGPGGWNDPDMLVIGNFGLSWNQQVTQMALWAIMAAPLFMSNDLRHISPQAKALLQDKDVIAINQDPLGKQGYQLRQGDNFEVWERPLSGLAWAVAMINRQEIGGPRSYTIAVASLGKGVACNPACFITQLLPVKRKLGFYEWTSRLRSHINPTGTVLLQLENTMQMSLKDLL
How it was run: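 AC50 values come from Hill-equation fits of normalised 4-methylumbelliferone fluorescence (365/440 nm, read after NaOH/glycine stop). Enzyme source: spleen homogenate; substrate 1 mM final; pH 5.0 citrate buffer; 40 min at 37C; compound titration 0.5 nM–58 uM.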
Also: 0% is about no effect.

SMILES | activity change
COc1ccc(C2=NNC(c3cc(Cl)cc4c3OCOC4)C2)c(O)c1 (stereo not drawn) | 0.302%
Fc1ccc(CNc2ccc(N3CCN(Cc4ccccc4)CC3)cc2)cc1 | -2.51%
Cc1cccc(NC(=O)c2nc[nH]c2C(=O)N[C@@H](CCCCNC(=O)OC(C)(C)C)C(=O)OC(C)(C)C)c1 | -3.5%
O=C(CSc1ncc(C(F)(F)F)cc1Cl)N1CCN(S(=O)(=O)c2ccccc2)CC1 | 3.43%
Nc1ccc(Cc2ccc(N)c(O)c2)cc1O | -5.93%
S=C(NCCc1ccccc1)N1CCn2cccc2C1c1ccncc1 (stereo not drawn) | 0.147%
CCOC(=O)C(CC)(CCC(=O)O)c1csc(Nc2ccc(C)cc2)n1 (stereo not drawn) | 9.44% [at 23.6 µM]
COC(=O)c1cc(OC)c(OC)cc1NC(=O)CCCCCN1C(=O)CCC1=O | 10.8% [at 23.6 µM]
Cn1cnc2c(NCc3ccccc3)nc(NCCO)nc21 | 4.37%
CCC1C(=O)NCCN1Cc1nc(-c2ccc(C)s2)oc1C (stereo not drawn) | 6.37%
COC(=O)CSc1ccc(C#N)c(SCC(=O)OC)c1 | 7.51% [at 23.6 µM]
O=C(CNc1ccc(Cl)cc1)c1ccc(Br)cc1 | 1.37%
COc1ccc(S(=O)(=O)N2CCOCC2)cc1 | 0.0857%
Cc1ccc2oc(C(=O)Nc3ccc(S(=O)(=O)N4CCCCC4C)cc3)cc(=O)c2c1 (stereo not drawn) | -5.07%
Cc1nnc(SCC(=O)Nc2nsc(-c3ccc(C(C)(C)C)cc3)n2)s1 | 1.06% [at 23.6 µM]
O=C(CCc1cccc(S(=O)(=O)N2CCOCC2)c1)NN=C1c2ccccc2-c2ccccc21 | -3.69%
Cn1c(=O)c2c(nc(NCc3ccc4c(c3)OCO4)n2Cc2ccc(F)cc2)n(C)c1=O | -1.94%
N#CCCN1CCN(S(=O)(=O)c2ccc(S(=O)(=O)N3CCOCC3)cc2)CC1 | 6.75%
